Source: PubChem BioAssay (Tox21)
Inconclusive results are not listed. Values without a mark were called inactive. Active and inactive are the calls of the source. Calls follow the shape of the dose curve; as a rule, active = well fitted cell-killing curve with a large enough effect in the repeat runs; inconclusive = weak or mixed curves, or effect the other way; inactive = flat fitted curve, though single readings scatter.

test: cAMP Responsive Elements (CRE) small molecule antagonists, cell-based qHTS assay: qHTS cell viability counter screen (AID 2060913); details: CRE-bla HEK293T viability, CellTiter-Glo luminescence, 5 h; series mostly up to 92.4 µM; viability change, negative = cytotoxic: at the top concentration; also: nearly all actives have a fitted effect of over 40% in size
Outline: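 Cytotoxicity read in the same wells as the CRE-bla HEK293T antagonist assay: after 3 h compound with 0.25 uM NKH477 final and 2 h beta-lactamase substrate, CellTiter-Glo luminescence measured.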
% is scaled to controls: 0 for no effect and ±100 for the full control effect; potency is read from the fitted curve at half-maximal effect.

SMILES | viability change, negative = cytotoxic | Potency
CN(C)CCN(C)C | -4.28% | –
Cl | – | inactive
CCCCCOC(=O)c1ccccc1C(=O)OCCCCC | – | inactive
CC(C)(C)C(=O)CCl | – | inactive
CCCN(CCC)c1c([N+](=O)[O-])cc(S(C)(=O)=O)cc1[N+](=O)[O-] | 0.363% | –
O=C(Cl)OCc1ccccc1 | 3.66% | –
C=CCN1C[C@H](C)N([C@H](c2ccc(C(=O)N(CC)CC)cc2)c2cccc(OC)c2)C[C@H]1C | -1.48% [at 42.5 µM] | –
C=CC(C)=O | 1.47% | –
Nc1cc2c3c(c1)C(c1ccccc1)=N[C@@H](NC(=O)c1cccnc1)C(=O)N3CC2 | 0.895% | –
CC(C)C(Br)C(=O)NC(N)=O (stereo not given) | 3.94% [at 42.5 µM] | –
NC(=O)c1ccc(N)nc1 | 4.37% | –
Clc1cc(C(Cl)(Cl)Cl)cnc1Cl | 0.231% | –
CCCCON=O | -11.2% | –
CC(C)(C#N)N=NC(C)(C)C#N | – | inactive
[F][Sn]([c]1ccccc1)([c]1ccccc1)[c]1ccccc1 | – | 5.45 µM (active)
CC1(C)C(C(=O)OC(C#N)c2cccc(Oc3ccccc3)c2)C1(C)C (stereo not given) | – | inactive
CC1(C)CC/C(=C/c2ccc(Cl)cc2)C1(O)Cn1cncn1 (stereo not given) | 0.26% | –
O=C1C2(Cl)C3(Cl)C4(Cl)C(Cl)(Cl)C5(Cl)C3(Cl)C1(Cl)C5(Cl)C24Cl (stereo not given) | – | 60.1 µM (active)
C[C@@H]1O[C@@H](O[C@H]2C[C@@H](O)[C@]3(CO)[C@H]4[C@H](O)C[C@]5(C)[C@@H](C6=CC(=O)OC6)CC[C@]5(O)[C@@H]4CC[C@]3(O)C2)[C@H](O)[C@H](O)[C@H]1O | – | 0.073 µM (active)
CC1C=[C-]C=C1.[C-]#[O+].[C-]#[O+].[C-]#[O+].[Mn] | – | inactive
